Results filed as inconclusive are left out. The source made the active and inactive calls. The call rests on the fitted dose curve; in most records, active means well fitted curve in the direction sought with a large enough effect in the repeat runs; inconclusive means weak or mixed curves; inactive means no such curve, though single readings can be large; an effect the other way counts as inactive or inconclusive.
Assay: A CellTox Green Cytotoxicity Assay to monitor cytotoxicity in HEK293 cells - 8 hour (AID 1224884); further: nearly all actives have a fitted effect of over 35% in size
Conditions: CellTox Green fluorescence; series mostly up to 76.8 µM; cytotoxicity increase: at the top concentration
Summary of the method: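 Tox21 screen in HEK293: membrane-impermeant cyanine dye fluoresces on binding dead-cell DNA; compound pinned 5 h post-seeding, plates held at 37 C, signal read repeatedly through 40 h.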
On the % scale 0 is the no-effect control and ±100 the full control effect; potency means the concentration at half of the fitted maximal effect.

Structure (SMILES) | cytotoxicity increase | Potency
CCCCC/C=C\C=C\C(=O)OCC | 5.5% (inactive) | 
CCCCCCCCCCCCCCCCCCNC(=O)OC1CCN(C(=O)OC[C@H](COC(=O)N(Cc2cccc[n+]2CC)C(=O)c2ccccc2OC)OC)CC1 |  | 26.8 µM (active)
CCCC(=O)c1cc(O)c(O)cc1O | -6.55% (inactive) | 
Cc1c[nH]c(=O)[nH]c1=O | -1.16% (inactive) | 

Assay: qHTS RealTime-Glo MT Cell Viability Assay in HepG2 cells - 16 hour (AID 1224885); further: nearly all actives have a fitted effect of over 50% in size
Conditions: RealTime-Glo luminescence; series mostly up to 76.8 µM; activity change, negative = cytotoxic: at the top concentration
Summary of the method: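 HepG2 cells were seeded at 600 cells/well together with NanoLuc luciferase and a cell-permeant prosubstrate, preincubated 5 h at 37 C/5% CO2, then pin-dosed with compounds in DMSO. Nonlytic luminescence from viable cells was read at each time point.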

Structure (SMILES) | activity change, negative = cytotoxic | Potency
O=C1CCCCCCCCCCCCCC1 | -9.07% (inactive) | 
c1ccc2c(c1)-c1ccc3ccc4cccc5cc-2c1c3c45 | -1.13% [at 35.3 µM] (inactive) | 
COc1cc([C@@H]2c3cc4c(cc3[C@@H](O[C@@H]3O[C@@H]5CO[C@@H](C)O[C@H]5[C@H](O)[C@H]3O)[C@H]3COC(=O)[C@H]23)OCO4)cc(OC)c1O | -9.29% (inactive) | 
COc1c(Br)cc(Br)c(C)c1Br | -15.7% (inactive) | 
O=C(CCCCCCCCc1cccnc1)N1CCC(C=C(c2ccccc2)c2ccccc2)CC1 |  | 49 µM (active)
CCCCCCCC/C=C\CCCCCCCC(=O)N(CCO)CCO | -20.2% (inactive) | 
CC1=C(/C=C/C(C)=C/C=C/C(C)=C\C(=O)O)C(C)(C)CCC1 | -8.77% (inactive) | 
CC(C)(C)c1ccc(OC2CCCCC2O)cc1 (configuration not stated) | -12.1% (inactive) | 
CCCCCCCCCCCCCCCCC(C(=O)O)C(O)(CC(=O)O)C(=O)O (configuration not stated) | -10.3% [at 35.3 µM] (inactive) | 
O=C(Nc1ccccc1)c1cc(Cl)ccc1O | -24.5% (inactive) | 
Cc1c[nH]c(=O)[nH]c1=O | 2.52% (inactive) | 

Assay: qHTS RealTime-Glo MT Cell Viability Assay in HEK293 cells - 24 hour (AID 1224886); further: nearly all actives have a fitted effect of over 50% in size; on activity change, negative = cytotoxicity: top concentration of the series differs between compounds
Conditions: RealTime-Glo luminescence; series mostly up to 76.8 µM; activity change, negative = cytotoxicity: at the top concentration
Summary of the method: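 HEK293 cells were seeded at 600 cells/well together with NanoLuc luciferase and cell-permeant prosubstrate, preincubated 5 h at 37 C/5% CO2, then given compound in DMSO by pintool. Luminescence from viable-cell prosubstrate reduction was read repeatedly over 40 h.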

Structure (SMILES) | activity change, negative = cytotoxicity | Potency
Cc1ccc(Cl)c(N)c1Cl | 0.577% (inactive) | 
O=C1CCCCCCCCCCCCCC1 | -15.2% (inactive) | 
COc1cc(/C=C/C(=O)CC(=O)/C=C/c2ccc(O)c(OC)c2)ccc1O |  | 31.1 µM (active)
c1ccc2c(c1)-c1ccc3ccc4cccc5cc-2c1c3c45 | -4.6% [at 35.3 µM] (inactive) | 
Cc1cc(Br)ccc1NC(=O)CCl |  | 30.9 µM (active)
NCc1cccc(C2CCN(C(=O)c3ccc(C#Cc4ccccc4F)o3)CC2)c1 |  | 54.9 µM (active)
C=CCc1cc(S(=O)(=O)c2ccc(O)c(CC=C)c2)ccc1O |  | 27.5 µM (active)
c1ccc2cc3c4ccccc4c4ccccc4c3cc2c1 | -2.63% (inactive) | 
CC(=O)[C@]1(O)Cc2c(O)c3c(c(O)c2[C@@H](O[C@H]2C[C@H](N)[C@H](O)[C@H](C)O2)C1)C(=O)c1ccccc1C3=O |  | 0.12 µM (active)
O=C1CCC/C=C\CCCCCCCCCC1 | -8.12% (inactive) | 
COc1cc([C@@H]2c3cc4c(cc3[C@@H](O[C@@H]3O[C@@H]5CO[C@@H](C)O[C@H]5[C@H](O)[C@H]3O)[C@H]3COC(=O)[C@H]23)OCO4)cc(OC)c1O |  | 1.08 µM (active)
COc1c(Br)cc(Br)c(C)c1Br | 0.0161% (inactive) | 
N#Cc1ccc(C/C(=N/NC(=O)Nc2ccc(OC(F)(F)F)cc2)c2cccc(C(F)(F)F)c2)cc1 | -5.57% (inactive) | 
O=C(CCCCCCCCc1cccnc1)N1CCC(C=C(c2ccccc2)c2ccccc2)CC1 |  | 21.9 µM (active)
c1ccc(C[P+](c2ccccc2)(c2ccccc2)c2ccccc2)cc1 |  | 1.74 µM (active)
CCCCCCCC/C=C\CCCCCCCC(=O)N(CCO)CCO |  | 43.5 µM (active)
CC(C)(C)c1ccc(OC2CCCCC2O)cc1 (configuration not stated) |  | 54.9 µM (active)
CCCCCCCCCCCCCCCCC(C(=O)O)C(O)(CC(=O)O)C(=O)O (configuration not stated) | 0.421% [at 35.3 µM] (inactive) | 
CCCCCCCCCCCCCCCCCCNC(=O)OC1CCN(C(=O)OC[C@H](COC(=O)N(Cc2cccc[n+]2CC)C(=O)c2ccccc2OC)OC)CC1 |  | 10.7 µM (active)
Clc1nc(C(Cl)(Cl)Cl)c(Cl)c(Cl)c1Cl | -55.8% (inactive) | 
CC(O)(c1ccc(Cl)cc1)c1ccc(Cl)cc1 |  | 24.5 µM (active)
Cc1c[nH]c(=O)[nH]c1=O | 9.29% (inactive) | 
